Bioassay records as filed in PubChem.
CYP2C9 inhib: blockers of cytochrome P450 2C9 activity – biochemical, luminescence, ADME assay, primary screen; P11712; CYP2C9 Supersomes, luciferin-H conversion; inhibition, % at 5 µM; hit rate 20% among 96,000;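 active = blocking of liver enzyme CYP2C9 beyond about 50% at 5 µM, limit read from the data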
CYP2C19 activ: human CYP2C19 activators, primary screen, biochemical, luminescence; AID 1025, 2008; recombinant CYP2C19, luciferin-H EGE luminescence; stronger effect = higher value; 0 = fully inhibited enzyme, 1 = untreated enzyme; activation factor at 5 µM; 96,000 tested, under 10 active; Cytochrome P450 2C19 (Homo sapiens), P33261;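 active = activation factor of at least 2 at 5 µM in the primary screen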;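 note: 0 = wells with 2.5 mM tranylcypromine and 1 = vehicle-only wells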
Target sequence (P33261 whole entry, looked up): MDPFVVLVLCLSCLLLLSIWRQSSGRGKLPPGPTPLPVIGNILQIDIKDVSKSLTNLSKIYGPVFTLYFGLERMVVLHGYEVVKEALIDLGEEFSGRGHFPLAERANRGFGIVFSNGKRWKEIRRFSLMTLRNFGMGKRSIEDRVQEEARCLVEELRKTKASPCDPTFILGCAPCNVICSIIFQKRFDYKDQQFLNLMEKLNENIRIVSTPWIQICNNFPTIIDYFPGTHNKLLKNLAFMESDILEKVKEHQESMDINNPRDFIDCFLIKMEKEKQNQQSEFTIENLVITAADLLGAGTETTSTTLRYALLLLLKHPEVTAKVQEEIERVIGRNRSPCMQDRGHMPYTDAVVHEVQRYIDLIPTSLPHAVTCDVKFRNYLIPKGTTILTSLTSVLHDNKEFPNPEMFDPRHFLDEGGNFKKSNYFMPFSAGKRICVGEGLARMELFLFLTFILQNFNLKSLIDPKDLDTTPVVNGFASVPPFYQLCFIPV
CYP2C9 act: human CYP2C9 activators, primary screen, biochemical, luminescence; Cytochrome P450 2C9 (Homo sapiens), P11712; recombinant CYP2C9, luciferin-H conversion; stronger effect = higher value; factor 1 = untreated enzyme, 0 = blocked; activation factor at 5 µM; hit rate 1.4% among 96,000; AID 1024, 2008;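 active = activation factor of 2 or more for CYP2C9 at a 5 µM dose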;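 note: 0 = sulfaphenazole-blocked wells and 1 = vehicle-only wells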
CYP2C19 inhib: blockers of cytochrome P450 2C19 activity – biochemical, luminescence, ADME assay, primary screen. P33261. hit rate 21% among 96,000. CYP2C19 Supersomes, luciferin-H EGE luminescence, 30 min. AID 778, 2007. inhibition, % at 5 µM;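 active = CYP2C19 inhibition above a set limit at 5 µM in the primary screen, cut at about 50% in these data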;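 note: plate controls were negative control wells for no effect and 2.5 mM tranylcypromine positive control for full effect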
Measles CPE: compounds protecting cells from measles virus cytopathic effect, primary screen, measles RdRp inhibitor project, single point, MLSMR library, absorbance; Measles virus-infected cells, CPE protection; protection (pct of control), % at 4 µM; hit rate 1.5% among 140,000; in the data active = protection mostly above about 24%, no sharp cut-off; inactive = mostly below about 26%
Numbers without * were called inactive; x = no result shown. A selection: hits, their analogues and other compounds. The true share with any hit is near 22%.

SMILES	CYP2C9 inhib	CYP2C19 activ	CYP2C9 act	CYP2C19 inhib	Measles CPE
COc1ccc2[nH]c(=O)c(C(c3nnnn3C3CCCC3)N3CCN(Cc4ccc5c(c4)OCO5)CC3)cc2c1 (centres undefined)	84*	1.1	0.2	-8	5
C(=N\Nc1ncnc2sc3c(c12)CCC3)/c1cccs1	21	0.8	0.8	18	14
Cc1cccc(-n2c(SCc3cc(=O)n4ccsc4n3)nc3ccccc3c2=O)c1	50	0.8	0.5	22	13
O=[N+]([O-])c1ccc(NC(=S)NCCc2ccccc2)cc1	x	x	x	x	1
CCN(Cc1ccccc1)C(=O)c1c[nH]c2ccc(S(=O)(=O)N(C)CCC#N)cc2c1=O	x	x	x	x	5
O=c1[nH]c2cc3c(cc2cc1C(c1nnnn1CC1CCCO1)N1CCCCCC1)OCCO3 (centres undefined)	79*	0.9	0.2	7	7
COc1ccc(OCCn2cncn2)cc1	-13	1	1.1	-2	3
CCOc1ccc(-c2csc(/C(C#N)=C\c3ccc(O)c([N+](=O)[O-])c3)n2)cc1	x	x	x	x	2
Cc1ccc(-n2cc(C(=O)c3ccccc3O)cn2)cc1	-5	0.4	1.1	61*	1
COc1cccc(OCC(=O)N(Cc2nc(-c3ccc(Cl)cc3)no2)C(C)C)c1	87*	0.1	0.1	88*	2
c1ccc(-c2ncnc3nc4n(c23)CCC4)cc1	1	1	1	-2	2
COc1ccccc1-n1cc(-c2ccc(Cl)cc2)[nH]c1=O	x	x	x	x	11
CCC(=O)N1c2ccccc2C(N(C(C)=O)c2ccccc2)CC1C (centres undefined)	x	x	x	x	5
CCCN(CCC)C(=O)CC(c1ccccc1)c1cc(Br)ccc1O (centres undefined)	42	0.6	0.6	43	15
CCOC(=O)c1sc(NC(=O)CSc2nc3c(cc2C#N)CCCCCC3)c(C#N)c1C	68*	0.8	0.3	16	3
Cc1ccc(NC(=O)CCn2cccc2)cc1	37	0.1	0.6	92*	4
COc1ccc(OC)c(NC(=O)c2cn(C)c(=O)c3cc(OC)c(OC)cc23)c1	74*	0.7	0.3	32	0
Cc1nc(SCC(=O)Nc2c(C)n(C)n(-c3ccccc3)c2=O)n[nH]1	x	x	x	x	4
O=C(COC(=O)C1CC(=O)N(c2ccccc2)C1)c1ccccc1 (centres undefined)	22	0.8	0.8	19	21
CC(C)OC(=O)CN1CCN(C2c3ccccc3-c3ccccc32)CC1	25	0.7	0.7	31	20
CN1C(=O)/C(=C/c2cn(CC(=O)N3CCCCC3)c3ccccc23)c2ccccc21	98*	0.2	0	75*	18
N#C/C(=C(/O)CN1C(=O)c2ccccc2C1=O)c1nc2ccccc2[nH]1	51*	0.8	0.5	20	2
COCCn1c(SCCCC(=O)c2ccc(Br)cc2)nnc1-c1ccncc1	85*	0.1	0.2	94*	21
CC(=O)c1ncnn1CC(=O)c1ccc(Cl)cc1Cl	32	0.4	0.7	61*	3
Cc1cccc(-c2noc(CCC(=O)NCc3ccccc3)n2)c1	35	0.9	0.7	13	8
SMILES	CYP2C9 inhib	CYP2C19 activ	CYP2C9 act	CYP2C19 inhib	Measles CPE
CCOc1ccc(CNC(=S)N/N=C\c2ccc([N+](=O)[O-])cc2)cc1	30	0.7	0.7	31	2
CCOc1ccc(OCC)c(N=c2oc3c(C)ncc(CO)c3cc2C(N)=O)c1	21	1	0.8	-2	50*
COc1ccc(OCC(=O)Nn2c(-c3ccc(C)cc3)nc3ccccc3c2=O)cc1	x	x	x	x	13
CC1CCCN(C2=NC(=O)/C(=C/c3cn(-c4ccccc4)nc3-c3cccc(S(=O)(=O)N(C)C)c3)S2)C1 (centres undefined)	65*	0.6	0.3	37	2
CC1CCCCC1NC(=O)COC(=O)c1ccccc1NC(=O)c1ccco1 (centres undefined)	22	0.8	0.8	18	4
COc1ccc(OC)c(NC(=O)c2ccc(CN3CCOCC3)cc2)c1	-96	0.8	2*	21	5
CCOC(=O)C1(P(=O)(c2ccc(Cl)cc2)c2ccc(Cl)cc2)CCC1	29	0.2	0.7	80*	11
CC(Sc1nc2ccccc2s1)C(=O)Nc1ccc2c(c1)OCO2 (centres undefined)	x	x	x	x	3
Cc1ccnc(N2C(=O)C3C4CC(C(Br)C4Br)C3C2=O)c1 (centres undefined)	-4	0.9	1	6	3
CCN1CCN(C(c2cc3cc4c(cc3[nH]c2=O)OCO4)c2nnnn2C(C)(C)CC)CC1 (centres undefined)	-16	1.2	1.2	-16	7
N#CC1(c2ccccc2)CCCN1C(=O)c1ccccc1Br (centres undefined)	0	0.9	1	11	2
CCOC(=O)C1=C(C)N=C2SC(C)C(=O)N2C1/C=C/c1ccccc1OC (centres undefined)	80*	0.5	0.2	49	2
CCCCn1c(=O)[nH]c(=O)c2c1nc(COC(=O)c1c(C)noc1C)n2CCC	97*	0.3	0	68*	4
OC(CNCC(c1ccco1)N1CCCCC1)c1ccccc1 (centres undefined)	0	0.8	1	18	4
COc1ccc2cc(C(c3nnnn3Cc3ccccc3)N3CCCCCC3)c(=O)[nH]c2c1 (centres undefined)	70*	0.3	0.3	70*	x
O=C1C(C=NCCCN2CCCC2=O)=C(O)c2ccccc21	-1	0.9	1	6	22
CCS(=O)(=O)NCC(c1cccnc1)N1CCN(c2ccc(F)cc2)CC1 (centres undefined)	3	1	1	4	19
NCCN=C1NS(=O)(=O)c2ccccc21	x	x	x	x	6
CCCCOCCCNC(=O)C1CCCCC1	-3	1	1	-1	13
Cc1ccc(NC(=O)N2CCC(c3nc4c(nnn4Cc4cccc(Cl)c4)c(=O)[nH]3)CC2)cc1	100*	0.1	0	94*	9
COC(=O)c1ccc(N/C(C)=C/C(=O)c2ccc(C)o2)cc1	-3	1	1	0	3
CSc1ccccc1OC1CCN(Cc2ccccc2)CC1	x	x	x	x	12
O=C(/C=C/c1cccs1)NC(=S)NNC(=O)Cc1cccs1	x	x	x	x	1
N#Cc1c2c(c[nH]c1=O)CCN2Cc1ccccc1	x	x	x	x	44*
CC(=O)Nc1cc(C(=O)OC(C(=O)c2ccccc2)c2ccccc2)ccc1C (centres undefined)	60*	0.4	0.4	59*	19
